Laboratory results from PubChem BioAssay (NCI).
This is part of a sample that, as a whole, favours compounds with a hit. Of some 83,000 tested, about 20% had one in any assay.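 Cell lines were cultured in 96-well plates, exposed to a single compound concentration, and assessed for percent growth 48 hours later.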

Experiments:
Assay in all cases: NCI-60 one-dose screen, 48 h (100 = growth as untreated, 0 = no growth, -100 = all killed)
Details in all cases: 10 µM unless noted; active means growth percent below 10; inactive means the rest
MDA-MB-435 melanoma = system: MDA-MB-435 melanoma
SW-620 colon = system: SW-620 colon
MCF7 breast = system: MCF7 breast
HCT-116 colon = system: HCT-116 colon
HCC-2998 colon = system: HCC-2998 colon
KM12 colon = system: KM12 colon

Measured: growth

O=C(Nc1cccc(Cl)c1)c1ccc(Cl)cc1Cl
inactive: MDA-MB-435 melanoma 89.1% | SW-620 colon 92.7% | MCF7 breast 83.3% | HCT-116 colon 89% | HCC-2998 colon 106%

O=C(NCc1ccccc1)c1cccc([N+](=O)[O-])c1
inactive: MDA-MB-435 melanoma 98.4% | SW-620 colon 99.2% | MCF7 breast 97.8% | HCT-116 colon 103% | HCC-2998 colon 108% | KM12 colon 85%

CCCNS(=O)(=O)c1ccc(Cl)cc1
inactive: MDA-MB-435 melanoma 93.3% | SW-620 colon 96.2% | MCF7 breast 93.3% | HCT-116 colon 103% | HCC-2998 colon 98.9% | KM12 colon 99.6%
